For some of these results: Potency and affinity values are given separately.
What was measured:
Design in all cases: scale not given: direction of the effect not stated beside the values
[1] = biological target: Protein translocase subunit SecA (Escherichia coli (strain K12)) (UniProt P10408); experiment: Assay to Identify E. coli SecA ATPase Inhibitors; format: functional; settings: 30 µM
[2] = biological target: T1, Ubiquitin-activating enzyme e1, putative (Leishmania donovani (strain BPK282A1)) (UniProt E9BSI1); experiment: Leishmania donovani Ubiquitin Activating Enzyme (LdE1); format: functional; settings: 30 µM
T1 sequence (whole entry): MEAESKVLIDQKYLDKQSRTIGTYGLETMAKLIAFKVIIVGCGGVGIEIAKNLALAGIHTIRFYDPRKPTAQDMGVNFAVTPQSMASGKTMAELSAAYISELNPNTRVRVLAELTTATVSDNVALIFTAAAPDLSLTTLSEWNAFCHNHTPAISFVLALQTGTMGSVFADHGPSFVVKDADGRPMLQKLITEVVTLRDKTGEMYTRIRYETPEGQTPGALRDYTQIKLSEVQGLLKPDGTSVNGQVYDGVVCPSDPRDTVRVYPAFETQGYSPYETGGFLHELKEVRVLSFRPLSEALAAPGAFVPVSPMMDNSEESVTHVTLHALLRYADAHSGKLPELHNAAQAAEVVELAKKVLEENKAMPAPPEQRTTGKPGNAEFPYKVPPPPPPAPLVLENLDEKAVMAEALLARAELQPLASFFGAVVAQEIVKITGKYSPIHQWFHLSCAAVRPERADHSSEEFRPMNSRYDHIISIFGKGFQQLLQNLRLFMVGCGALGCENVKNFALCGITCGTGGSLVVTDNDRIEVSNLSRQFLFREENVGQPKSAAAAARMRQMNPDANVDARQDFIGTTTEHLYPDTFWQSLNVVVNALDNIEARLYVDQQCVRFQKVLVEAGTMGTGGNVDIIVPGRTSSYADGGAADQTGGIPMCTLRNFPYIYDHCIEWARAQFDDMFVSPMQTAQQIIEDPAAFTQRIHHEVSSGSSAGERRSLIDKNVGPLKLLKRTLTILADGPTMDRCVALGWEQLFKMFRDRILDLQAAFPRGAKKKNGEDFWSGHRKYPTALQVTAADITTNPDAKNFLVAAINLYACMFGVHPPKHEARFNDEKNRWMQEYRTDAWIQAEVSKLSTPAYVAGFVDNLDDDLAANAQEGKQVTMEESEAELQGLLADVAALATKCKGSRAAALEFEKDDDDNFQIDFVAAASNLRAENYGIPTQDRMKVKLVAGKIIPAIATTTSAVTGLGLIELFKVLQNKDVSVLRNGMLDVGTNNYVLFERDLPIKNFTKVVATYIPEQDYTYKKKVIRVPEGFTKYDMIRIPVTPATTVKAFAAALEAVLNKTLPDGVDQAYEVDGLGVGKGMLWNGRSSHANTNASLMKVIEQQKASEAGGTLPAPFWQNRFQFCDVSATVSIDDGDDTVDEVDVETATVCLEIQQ

[3] = biological target: T2, Aspartate--tRNA(Asp/Asn) ligase (Mycobacterium tuberculosis (strain ATCC 25618 / H37Rv)) (UniProt P9WFW3); experiment: Assay for Asp RNA synthetase-1 from Mycobacterium tuberculosis; format: functional; settings: 30 µM; also: in the data most compounds retested in dose-response had high values
T2 sequence (whole entry): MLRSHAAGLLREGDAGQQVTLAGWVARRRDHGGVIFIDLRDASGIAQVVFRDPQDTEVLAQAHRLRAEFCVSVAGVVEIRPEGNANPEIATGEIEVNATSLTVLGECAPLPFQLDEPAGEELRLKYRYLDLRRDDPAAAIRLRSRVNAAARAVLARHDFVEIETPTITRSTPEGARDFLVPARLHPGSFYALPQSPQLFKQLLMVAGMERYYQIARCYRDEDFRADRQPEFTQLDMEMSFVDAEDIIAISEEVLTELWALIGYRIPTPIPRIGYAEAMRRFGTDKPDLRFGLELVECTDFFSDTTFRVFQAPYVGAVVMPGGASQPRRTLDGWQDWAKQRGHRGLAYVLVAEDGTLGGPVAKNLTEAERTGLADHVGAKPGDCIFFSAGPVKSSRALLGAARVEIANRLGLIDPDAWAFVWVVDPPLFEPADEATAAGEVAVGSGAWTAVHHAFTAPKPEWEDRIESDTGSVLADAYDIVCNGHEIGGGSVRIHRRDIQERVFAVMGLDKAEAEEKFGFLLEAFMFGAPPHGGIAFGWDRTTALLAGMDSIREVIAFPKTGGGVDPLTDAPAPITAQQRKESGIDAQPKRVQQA

[4] = biological target: AMP-activated protein kinase, AMPK (Homo sapiens) (UniProt P54646+O43741+P54619+Q9UGJ0+Q9Y478+Q13131+Q9UGI9); experiment: AMP-dependent Kinase enzyme assay. An in vitro enzyme assay that detects ADP turnover that is directly proportional to AMPK activity. This uses naive AMPK that is activated during the assay with MK-8722; format: functional; settings: 30 µM
[5] = biological target: Sialic acid-binding Ig-like lectin 9 (Homo sapiens) (UniProt Q9Y336); experiment: Hs-Siglec9 ALPHAscreen SOP 20170721; settings: 10 µM
Trypanosoma cruzi = experiment: Trypanosoma cruzi phosphomannomutase and mannose-1-phosphate guanylyltransferase assay; format: functional; settings: 10 µM
[6] = biological target: T3, Arginase-2, mitochondrial (Homo sapiens) (UniProt P78540); experiment: in vitro enzyme assay to detect the production of urea directly proportional to the activity of Arginase II; format: functional; settings: 33.3 µM; also: in the data most compounds retested in dose-response had high values
T3 sequence (whole entry): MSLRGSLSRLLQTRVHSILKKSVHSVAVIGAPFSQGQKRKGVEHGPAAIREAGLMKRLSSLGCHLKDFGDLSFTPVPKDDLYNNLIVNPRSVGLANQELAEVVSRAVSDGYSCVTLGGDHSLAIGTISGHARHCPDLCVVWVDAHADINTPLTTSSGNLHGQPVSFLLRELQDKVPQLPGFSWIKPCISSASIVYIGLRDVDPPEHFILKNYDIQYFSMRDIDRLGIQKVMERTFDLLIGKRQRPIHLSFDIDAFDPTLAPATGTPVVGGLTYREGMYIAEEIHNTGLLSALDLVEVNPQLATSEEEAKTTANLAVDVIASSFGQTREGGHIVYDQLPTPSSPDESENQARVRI

[7] = biological target: T4, Proteasome subunit beta (Trypanosoma cruzi) (UniProt O96673); experiment: Trypanosoma cruzi proteasome chymotrypsin-like activity (TcProtChymo) assay.; also: in the data most compounds retested in dose-response had high values; format: functional; settings: 9.37 µM
T4 sequence (whole entry): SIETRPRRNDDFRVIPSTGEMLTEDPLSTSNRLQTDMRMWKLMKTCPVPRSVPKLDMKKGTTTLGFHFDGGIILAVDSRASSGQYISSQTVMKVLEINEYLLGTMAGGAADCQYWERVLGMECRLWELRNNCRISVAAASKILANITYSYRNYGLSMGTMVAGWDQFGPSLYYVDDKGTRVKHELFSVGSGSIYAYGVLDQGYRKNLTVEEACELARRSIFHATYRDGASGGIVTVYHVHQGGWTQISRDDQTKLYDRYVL

Homo sapiens = species on record: Homo sapiens; experiment: To identify inhibition of the IFN signalling (Jak-Stat) pathway via expression of an eGFP reporter gene under the control of an IFN-stimulated response element (ISRE) containing MxA promoter.; format: functional; settings: 30 µM
[8] = biological target: Shiga toxin 2 (Escherichia coli O157:H7) (UniProt P09385+P09386); experiment: E. coli 0.157:H7 Shiga Toxin SOP - stx2 screening assay; format: functional; settings: 30 µM
[9] = biological target: T5, Tyrosyl-tRNA synthetase, putative (Trypanosoma cruzi (strain CL Brener)) (UniProt Q4DSP6); experiment: Trypanosoma cruzi tyrosyl tRNA synthetase (TcYRS) _High Tyrosine SOP; format: functional; settings: 30 µM; also: in the data most compounds retested in dose-response had high values
T5 sequence (whole entry): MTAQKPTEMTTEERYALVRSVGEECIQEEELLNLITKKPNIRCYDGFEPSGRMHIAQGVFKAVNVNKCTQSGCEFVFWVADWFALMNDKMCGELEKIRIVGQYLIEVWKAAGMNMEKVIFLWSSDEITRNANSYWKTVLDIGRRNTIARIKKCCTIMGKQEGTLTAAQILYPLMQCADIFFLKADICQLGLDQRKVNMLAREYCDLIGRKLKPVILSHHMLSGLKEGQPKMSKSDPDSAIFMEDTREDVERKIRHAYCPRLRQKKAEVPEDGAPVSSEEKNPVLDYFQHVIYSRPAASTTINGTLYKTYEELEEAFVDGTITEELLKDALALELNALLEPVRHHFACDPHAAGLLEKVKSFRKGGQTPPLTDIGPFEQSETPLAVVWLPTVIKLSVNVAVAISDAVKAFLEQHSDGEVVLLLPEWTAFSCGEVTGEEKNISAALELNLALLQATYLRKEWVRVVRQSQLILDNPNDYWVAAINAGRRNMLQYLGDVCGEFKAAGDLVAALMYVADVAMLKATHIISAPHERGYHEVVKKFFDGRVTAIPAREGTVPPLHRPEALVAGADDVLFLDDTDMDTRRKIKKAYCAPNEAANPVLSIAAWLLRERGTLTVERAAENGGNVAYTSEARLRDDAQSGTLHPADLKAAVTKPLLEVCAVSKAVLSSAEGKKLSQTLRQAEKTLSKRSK

[10] = biological target: T5, Tyrosyl-tRNA synthetase, putative (Trypanosoma cruzi (strain CL Brener)); experiment: Trypanosoma cruzi tyrosyl tRNA synthetase (TcYRS) SOP; format: functional; settings: 30 µM
[11] = biological target: Chromo domain-containing protein 1 (Saccharomyces cerevisiae (strain ATCC 204508 / S288c) (Baker's yeast)) (UniProt P32657); experiment: ScCHD-1 Enzyme Inhibition Assay; format: functional; settings: 30 µM; also: in the data most compounds retested in dose-response had high values
Sequence of Chromo domain-containing protein 1 (Saccharomyces cerevisiae (strain ATCC 204508 / S288c) (Baker's yeast)) (P32657 whole entry, the tested form may be a part): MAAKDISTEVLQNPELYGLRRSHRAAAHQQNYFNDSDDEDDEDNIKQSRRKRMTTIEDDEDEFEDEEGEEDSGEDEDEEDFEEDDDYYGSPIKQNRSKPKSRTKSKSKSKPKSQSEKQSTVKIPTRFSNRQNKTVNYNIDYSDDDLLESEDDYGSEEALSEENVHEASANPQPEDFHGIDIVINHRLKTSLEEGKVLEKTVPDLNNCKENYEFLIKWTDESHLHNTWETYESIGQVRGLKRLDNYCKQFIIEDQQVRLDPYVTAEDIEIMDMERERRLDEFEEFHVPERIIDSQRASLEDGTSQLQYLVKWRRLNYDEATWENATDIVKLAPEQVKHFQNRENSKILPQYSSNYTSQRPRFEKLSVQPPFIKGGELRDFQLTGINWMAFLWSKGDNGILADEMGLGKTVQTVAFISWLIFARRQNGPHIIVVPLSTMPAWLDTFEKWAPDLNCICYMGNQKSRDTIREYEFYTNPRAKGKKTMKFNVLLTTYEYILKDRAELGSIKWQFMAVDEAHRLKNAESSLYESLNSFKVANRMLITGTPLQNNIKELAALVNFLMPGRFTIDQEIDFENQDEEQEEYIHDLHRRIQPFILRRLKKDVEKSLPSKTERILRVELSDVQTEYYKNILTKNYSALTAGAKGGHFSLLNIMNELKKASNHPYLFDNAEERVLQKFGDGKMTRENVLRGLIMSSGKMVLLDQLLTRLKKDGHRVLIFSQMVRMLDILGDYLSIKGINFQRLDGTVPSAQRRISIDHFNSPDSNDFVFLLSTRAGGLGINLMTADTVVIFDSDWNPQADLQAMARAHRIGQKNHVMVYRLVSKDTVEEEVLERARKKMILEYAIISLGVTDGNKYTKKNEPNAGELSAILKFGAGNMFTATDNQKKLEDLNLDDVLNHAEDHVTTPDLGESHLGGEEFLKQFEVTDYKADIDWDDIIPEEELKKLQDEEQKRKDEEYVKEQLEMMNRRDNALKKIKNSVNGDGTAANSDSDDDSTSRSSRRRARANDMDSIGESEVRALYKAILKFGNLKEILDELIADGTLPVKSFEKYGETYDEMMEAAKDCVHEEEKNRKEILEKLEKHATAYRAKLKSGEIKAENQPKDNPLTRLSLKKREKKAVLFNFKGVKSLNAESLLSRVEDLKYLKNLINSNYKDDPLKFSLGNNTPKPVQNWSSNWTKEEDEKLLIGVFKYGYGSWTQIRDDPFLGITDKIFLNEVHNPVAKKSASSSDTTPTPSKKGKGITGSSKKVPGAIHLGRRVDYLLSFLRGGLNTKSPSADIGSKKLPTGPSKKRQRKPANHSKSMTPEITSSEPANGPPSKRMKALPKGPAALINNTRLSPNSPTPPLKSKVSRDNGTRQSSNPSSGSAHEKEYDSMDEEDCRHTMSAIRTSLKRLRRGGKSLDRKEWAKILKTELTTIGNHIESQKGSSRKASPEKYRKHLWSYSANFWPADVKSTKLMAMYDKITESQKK

Sequence of Protein translocase subunit SecA (Escherichia coli (strain K12)) (P10408 whole entry): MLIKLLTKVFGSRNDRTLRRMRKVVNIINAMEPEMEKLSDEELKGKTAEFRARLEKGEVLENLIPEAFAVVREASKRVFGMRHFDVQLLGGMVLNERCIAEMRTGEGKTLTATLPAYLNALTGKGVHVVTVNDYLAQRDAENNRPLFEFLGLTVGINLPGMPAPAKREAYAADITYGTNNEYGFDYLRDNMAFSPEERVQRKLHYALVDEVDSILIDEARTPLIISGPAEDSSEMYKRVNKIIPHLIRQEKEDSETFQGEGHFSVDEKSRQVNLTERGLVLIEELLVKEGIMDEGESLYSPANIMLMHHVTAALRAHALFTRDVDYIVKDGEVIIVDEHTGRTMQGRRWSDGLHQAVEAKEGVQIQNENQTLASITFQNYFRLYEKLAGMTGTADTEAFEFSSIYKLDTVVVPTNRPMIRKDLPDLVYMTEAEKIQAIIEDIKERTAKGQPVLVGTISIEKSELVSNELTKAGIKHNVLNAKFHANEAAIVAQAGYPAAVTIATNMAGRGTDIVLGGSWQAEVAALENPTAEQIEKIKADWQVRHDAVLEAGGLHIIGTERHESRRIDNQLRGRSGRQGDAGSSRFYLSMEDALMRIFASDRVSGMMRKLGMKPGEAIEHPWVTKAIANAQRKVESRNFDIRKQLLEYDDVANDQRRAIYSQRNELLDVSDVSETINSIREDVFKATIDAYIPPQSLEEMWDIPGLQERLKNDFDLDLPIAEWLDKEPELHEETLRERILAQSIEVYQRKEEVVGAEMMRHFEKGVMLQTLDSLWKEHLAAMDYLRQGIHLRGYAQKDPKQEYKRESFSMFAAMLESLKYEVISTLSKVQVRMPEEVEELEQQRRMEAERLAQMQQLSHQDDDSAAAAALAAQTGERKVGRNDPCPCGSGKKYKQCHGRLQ
Sequence of Sialic acid-binding Ig-like lectin 9 (Homo sapiens) (Q9Y336 whole entry): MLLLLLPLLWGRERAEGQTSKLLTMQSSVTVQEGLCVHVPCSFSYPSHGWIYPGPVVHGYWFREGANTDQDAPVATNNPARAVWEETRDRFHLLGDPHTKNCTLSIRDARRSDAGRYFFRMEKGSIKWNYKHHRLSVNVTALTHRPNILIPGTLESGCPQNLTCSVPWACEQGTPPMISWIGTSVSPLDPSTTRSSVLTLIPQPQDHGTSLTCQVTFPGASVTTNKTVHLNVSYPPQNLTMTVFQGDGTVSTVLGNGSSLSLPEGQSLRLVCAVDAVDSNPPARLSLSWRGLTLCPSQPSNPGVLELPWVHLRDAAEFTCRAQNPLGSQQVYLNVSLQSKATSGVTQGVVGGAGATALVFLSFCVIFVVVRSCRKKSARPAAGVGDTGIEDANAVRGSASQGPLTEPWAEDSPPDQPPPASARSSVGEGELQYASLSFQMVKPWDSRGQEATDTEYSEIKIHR

| Structure (SMILES) | Percent Effect [1] [%] | Percent Effect [2] [%] | Percent Effect [3] [%] | Percent Effect [4] [%] | Percent Effect [5] [%] | Percent Effect (Trypanosoma cruzi) [%] | Percent Effect [6] [%] | Percent Effect [7] [%] | Percent Effect (Homo sapiens) [%] | Percent Effect [8] [%] | Percent Effect [9] [%] | Percent Effect [10] [%] | Percent Effect [11] [%] |
| --- | --- | --- | --- | --- | --- | --- | --- | --- | --- | --- | --- | --- | --- |
| CCN1CCC2(CC1)CC(Nc1ncccn1)CO2 (stereo unspecified) | -4.33 | 2.7 | -1.65 | -2.57 | 1.3 | 4.49 | 35.8 | 6.34 | 8.12 | 11.5 | 6.93 | 13.4 | -1.38 |
| Cc1cc(CN2CC[C@H]3C[C@H](C)O[C@@H]3C2)no1 | -1.91 | 18.9 | -4.38 | -0.664 | -1.18 | 3.23 | 5.41 | 9.96 | 17.4 | -1.03 | 7.57 | 17.9 | 1.93 |
| O=C([C@H]1C[C@H]2OCC[C@H]2N(Cc2cccnc2)C1)N1CCCO1 | -1.59 | 10.8 | 5.55 | 3.09 | -7.38 | -0.489 | 20.1 | 27.7 | 14.1 | -7.24 | 13 | 15.4 | 3.21 |
| c1ccc(CN2CC[C@H]3CO[C@H](CNc4ncccn4)[C@H]3C2)nc1 | -2.49 | 8 | -3.84 | 2.38 | 4.32 | -0.772 | -54.3 | 9.74 | -5.93 | 3.55 | 2.08 | 12.5 | -8.55 |
| c1ccc(OC[C@H]2CCC[C@]23CN(Cc2nccs2)CCO3)nc1 | 1.87 | 0 | -0.162 | -19.9 | 5.02 | -2.36 | -15.2 | 3.08 | 34.4 | -11.8 | 1.06 | 3.85 | 3.38 |
| CNC(=O)c1ccc2c(c1)C1(CCN(CC(C)C)CC1)C(=O)N2 | -7.23 | 5.41 | 3.94 | -0.561 | -0.632 | -4.2 | 0.248 | 3.52 | 3.77 | 7.05 | 4.3 | 11.1 | -2.94 |
| Cc1noc([C@@H]2C[C@H]3CN(Cc4cc(C)on4)C[C@H]3O2)n1 | -0.923 | 10.4 | 2.67 | 5.31 | -5.26 | -4.63 | 9.68 | 12.4 | 10.4 | -9.84 | 3.17 | 6.41 | -8.87 |

From ChEMBL document CHEMBL3988442, “University of Dundee, Small-Polar-MMV Screening Library” (2021)
